In PubChem BioAssay AID709 (SRMLSC, 2007):
The whole screen tested about 65,000 compounds, of which about 3,600 (5.5%) were called active.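 The calls were made as follows: active = at 10 µM, mean starting fluorescence two-fold or more over control wells; inactive = the rest.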 Many of the other results were omitted from the sample, so actives are more common in it than they were. Where a SMILES comes first, the peptide text is derived from it. The star is where a group is joined. Bz = O=C(c1ccccc1)*

assay: intrinsic fluorescence of library compounds, ex339/em460 – biochemical, MLSMR library, data from DPM-DC assay, artefact control, profiling panel (AID 709); conditions: compound autofluorescence, ex339/em460 nm, NADH buffer; at 10 µM; stronger effect = higher value; 1 = no-compound wells, NADH background;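 also: signal is the first read of a kinetic run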

Fluorescence fold increase, active:
Cc1cc(C(F)(F)F)nn1-c1nc(-c2ccco2)cc(C(F)(F)F)n1 2.81
Cc1cccn2c(=O)c3cc(C#N)c(=O)n(CCCN4CCOCC4)c3nc12 3.03
COc1ccc2oc(=O)c(C(=O)O)cc2c1 3.98
CCCCn1c(SCC(=O)NCC2CCCO2)nc2ccc(N3CCOCC3)cc2c1=O (stereo not drawn) 4.22
CCOC(=O)c1ccc(COC(=O)c2cc(=O)[nH]c3ccccc23)o1 2.1
Cc1ccc(C(=O)Nc2nnc(-c3cccs3)s2)cc1C 3.04
CCOc1cc(-c2nc3cc(C)ccn3c2NCC2CCCO2)ccc1O (stereo not drawn) 3.63
CC1CCN(c2oc(-c3ccccc3F)nc2C#N)CC1 2.45
O=C1CC2(CCCCC2)Oc2ccc(OCC(=O)N3CCOCC3)cc21 5.15
CC(C)Cn1c(N)c(C(=O)NCc2cccs2)c2nc3ccccc3nc21 3.03
NC(=O)COc1ccc2c3c(c(=O)oc2c1)CCCCC3 3.71
COc1cccc(-c2nnc(NC(=O)c3ccc(S(=O)(=O)N(CC(C)C)CC(C)C)cc3)o2)c1 3.77
COc1ccc2[nH]c(=O)c(CN(CC3CCCO3)C(=O)Nc3ccccc3)cc2c1 (stereo not drawn) 2.91
Cc1c(C(=O)Nc2ccccc2Cl)oc2ccc(S(=O)(=O)N3CCC4(CC3)OCCO4)cc12 3.37
Cc1ccc(S(=O)(=O)C(C#N)c2nc3ccccc3nc2N2CCCC2)cc1C (stereo not drawn) 2.44
CCOc1nc(-c2ccc(OC)cc2)ccc1-c1noc(-c2cc(OC)c(OC)c(OC)c2)n1 3.92
CCCc1cc(=O)oc2c(C)c(O)c(CN3CCCCC3)cc12 2.34
O=C1CC(c2cccc(Br)c2)C2=C(CCCC2=O)N1 (stereo not drawn) 2.04
Cc1ccc(NC(=O)c2cc(-c3ccc(C)o3)nc3ccccc23)nc1 2.48
CCCOc1ccc2c3c(c(=O)oc2c1OCCC)CCC3 2.13

Fluorescence fold increase, inactive:
NC(=O)C1CCN(C2OC(=O)c3ccccc32)CC1 (stereo not drawn) 1.08
CCCCOc1ccccc1/C=c1/sc2nc(-c3oc4ccccc4c3C)nn2c1=O 1.1
O=c1c2[nH]c3ccc(Cl)cc3c2ncn1Cc1ccccn1 1.12
Cc1ccc(C(CC(=O)O)Nc2nc(N3CCCCC3)nc(N3CCCCC3)n2)cc1 (stereo not drawn) 1.14
Cn1c(C(=O)NCCCN2CCCCC2)cc2sccc21 1.19
Cc1cccc(OCc2nnc(SCC(=O)N3CCN(C(=O)c4ccco4)CC3)n2C)c1C 1.11
C=CCNc1nnc(C)c2ccccc12 1.09
CCN(CC)C(=O)CSc1nnc(-c2cccc(OC)c2)o1 1.05
CCNC(=O)CN(c1ccc(C)cc1)S(=O)(=O)c1ccc(SC)cc1 1.06
CC(C)CC(=O)N=C1SC2CS(=O)(=O)CC2N1CCc1ccccc1 (stereo not drawn) 1.1
O=C(Nc1ccc(NC(=O)c2cccs2)cn1)c1ccco1 1.08
O=C1C=C(NCCNc2c(F)c(F)c(CO)c(F)c2F)CCC1 1.14
Cn1c(=O)[nH]c(=O)c2c1nc(CN1CCN(c3ccccc3F)CC1)n2CCc1ccccc1 1.09
CC(C)(C)n1nc2c(c1NC(=O)c1ccc(S(=O)(=O)N3CCCC3)cc1)CS(=O)C2 (stereo not drawn) 1.02
CC1CCCN(C(=O)Cn2c(=O)oc3ccccc32)C1 (stereo not drawn) 1.09
CC(=O)Nc1cccc(-c2cnc3ccccc3n2)c1 1.09
Cc1ccc(-n2nc3cc(Cl)c(NC(=O)c4ccco4)cc3n2)cc1 1.84
Cc1ccccc1N1C(=O)C2ON(c3ccccc3)C(c3ccncc3)C2C1=O (stereo not drawn) 1.04
CCc1ccccc1NC(=O)c1cccs1 1.09
Cc1cc(N2C(=O)c3ccc(C(=O)NCc4ccccc4)cc3C2=O)no1 1.1
Cc1c(C(=O)OCc2cc(=O)n3cc(Br)ccc3n2)oc2ccccc12 1.07
COC(=O)C1=C(C)N(C)C(C)=C(C(=O)OC)C1c1cccc(Br)c1 1.12
COc1ccc2c(c1OC)C(=O)OC2c1c(O)nc(SC)n(-c2ccccc2)c1=O (stereo not drawn) 1.06
c1ccc(-c2[nH]ncc2-c2nc3ccccc3[nH]2)cc1 1.2
CCOc1ccccc1NC(=O)c1cc(S(=O)(=O)N2CCC3(CC2)OCCO3)ccc1F 1.05
CCCOc1ccc(CN(CCO)CCO)cc1C(=O)OC 1.07
O/N=C(\c1ccc2c(c1)OCCO2)C1CCCCC1 1.08
CC(=O)N1CC2(C)CN(C(C)=O)CC(C)(C1)C2=O 1.11
COC(=O)c1ccccc1NC(=O)c1ccccc1NS(C)(=O)=O 1.13
CCOC(=O)N1CCN(C(=O)c2cc3c(-c4ccc(Cl)cc4)nn(C)c3s2)CC1 1.19
CCOc1nc(OCC)nc(-n2cc(-c3ccccc3)nn2)n1 1.06
O=C(CS(=O)(=O)Cc1ccccc1)Nc1cccnc1 1.1
CCOc1ccc(OCC)c(NC(=O)CSc2nnc(Cn3cnc4ccccc43)n2C)c1 1.12
CCCC(=O)Nc1cccc(-c2cn3ccsc3n2)c1 1.09
Cc1nonc1NC(=O)c1ccccc1Br 1.01
CCC(C)(NC(=O)c1ccccn1)C(=O)NC1CCCCC1 (stereo not drawn) 1.14
C[N+]1(CCNC(=O)/C=N/O)CCCCC1 1.1
CCN(c1ccccc1)S(=O)(=O)c1cccc(C(=O)O)c1 0.98
COC(=O)COc1ccc(S(=O)(=O)Nc2ccc(NC(C)=O)cc2)cc1 1.1
COC(=O)c1ccc2c(c1)S(=O)(=O)NC(=NCCCN1CCOCC1)S2 1.06
Cc1oc(C)c(C(=O)NCCCC(=O)O)c1C(=O)NCCCC(=O)O 1.14
Cc1ccc(N(C(=O)CC2NC(=O)NC2=O)C2(C(=O)NC3CCCC3)CCCCC2)cc1 (stereo not drawn) 1.11
Cc1ccc(NC(=O)c2nc[nH]c2C(=O)N2CCCCC2)c(C(=O)c2ccccc2)c1 1.13
O=C(NCCC1=CCCCC1)C1CCN(Cc2cnn(-c3ccccc3)c2-n2cccc2)CC1 1.16
O=C(Nc1ncc2c(n1)CC(c1ccco1)CC2=O)c1ccc(Cl)cc1 (stereo not drawn) 1.05
O=C1c2ccccc2-c2ncnc3c(N4CCOCC4)cc(N4CCOCC4)c1c23 1.04
COc1ccc(N2C(=O)CCC(C(=O)Nc3ccccn3)C2c2ccc(OC)c(OC)c2)cc1 (stereo not drawn) 0.92
COc1ccc(NC(=O)c2ccc(OC)cc2)cc1 1.13
Cc1cc2cc(CNC(=O)c3ccc(S(=O)(=O)N4CCOCC4)cc3)ccc2[nH]1 1.07
COC(=O)c1c(NC(=O)CSc2nncs2)sc2c1CCCCC2 1.1
CCc1nnc(NC(=O)c2cccs2)s1 1
CCOc1ccc(-c2nnc3ccc(SC)nn23)cc1 1.17
COCCCNC(=O)c1c(F)c(F)c(F)c(F)c1F 1.04
Cc1ccc2cccc(S(=O)(=O)N3CCN(c4ccccc4F)CC3)c2n1 1.14
COc1ccc(CCNC(=O)c2cc(-c3ccc4c(c3)OCO4)on2)cc1OC 1.07
O=C(COc1ccccc1)NCCc1nc2ccccc2[nH]1 1.13
COC(=O)c1cn(CC(=O)NCc2cccs2)c2ccccc12 1.12
CCCOC(=O)c1cc2ccccc2oc1=O 1.51
CCOC(=O)CSc1nnc(NC(=O)c2cccc(S(=O)(=O)N3CCCCC3)c2)s1 1
Cc1ccc(S(=O)(=O)NCc2nc3ccccc3c(=O)n2N)cc1 1.1
O=C(NCCCN1CCCCCC1)C1CC(=O)N(C2CCCC2)C1 (stereo not drawn) 1.16
COc1ccccc1N1CCN(C(=O)Cn2nnc(-c3cccs3)n2)CC1 1.07
Cn1c(=O)c2cn(-c3cccc4ccccc34)cc2n(C)c1=O 1.28
O=C(NCc1ccc(Cl)c(Cl)c1)c1cccnc1 0.91
CC1=C(C(=O)Nc2ccc(Cl)cc2)C(c2ccco2)NC(=O)N1 (stereo not drawn) 1.1
COc1ccc(OC)c(CNC(=O)CCc2nc(-c3cccs3)no2)c1 1.09
O=C(CN1C(=O)C2C3C=CC(C3)C2C1=O)NCCc1ccccc1Cl (stereo not drawn) 1.05
O=C(NCc1ccco1)C1CCCN(S(=O)(=O)c2cnc[nH]2)C1 (stereo not drawn) 1.08
CC(C)C1C2=C(CC(C)(C)CC2=O)ON1c1ccccc1 (stereo not drawn) 1.9
O=C(CN1C(=O)CCC1=O)Nc1ccc(S(=O)(=O)N2CCOCC2)cc1 1.15
COc1ccc(-c2[nH]nc3c2C(c2ccncc2)C(C#N)=C(N)O3)cc1 (stereo not drawn) 1.04
O=C(NC(Cc1ccccc1)C(=O)N1CCCC1C(=O)O)c1ccccc1 (stereo not drawn) (Bz-Phe-Pro-OH; configuration not given here) 0.84
COc1ccc(-c2ccnc(SCC(=O)N3CCOCC3)n2)cc1 1.54
CC1CCCN(C(=O)c2ccc3c(c2)C(=O)N(CCC2=CCCCC2)C3=O)C1 (stereo not drawn) 1.04
O=C(Cn1nc(Cc2cccnc2)c2ccccc2c1=O)NCC1CCCO1 (stereo not drawn) 1.03
COc1cc(C(=O)Nc2nccs2)cc(OC)c1OC 1.09
CCC(c1nnnn1Cc1ccccc1)N(Cc1cc2cc(OC)ccc2[nH]c1=O)CC1CCCO1 (stereo not drawn) 1.46
CCCCc1nccn1CCn1ccnc1CCCC 1.03
